These results are taken from PubChem BioAssay.

The nature of experiment [1]: compound effects on lung adenocarcinoma cell viability – A549, calcein-AM fluorescence, 48 h, basal, profiling panel (AID 1162). The following applies: higher = more signal.
Experiment [2] is described as follows: compound effects on differentiated 3T3-L1 adipocyte viability – cell-based, 3T3-L1 adipocytes, calcein-AM fluorescence, 48 h, basal, profiling panel (AID 1163). The following applies: 3T3-L1 adipocytes viability, higher = more signal.
Experiment [3] is described as follows: compound effects on hepatocellular carcinoma cell viability – HepG2, calcein-AM fluorescence, 48 h, basal, profiling panel (AID 1164). The following applies: higher = more signal.
The nature of experiment [4]: compound effects on multiple myeloma cell viability – MM1S, calcein-AM fluorescence, 48 h, basal, profiling panel (AID 1165).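 Further: viability of MM1S multiple myeloma cells under basal unstimulated conditions.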 The following applies: higher = more signal.
A short description of experiment [5]: calcein-AM signal in unstimulated myeloma cells – cell-based, calcein-AM fluorescence, 48 h, PK04 Diversity Set, profiling panel (AID 1166).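 Further: cells grown under basal conditions without added stimulus.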 To be noted: RPMI8226 myeloma viability, higher = more signal.
The nature of experiment [6]: JC-1 mitochondrial signal, unstimulated HepG2 cells – cell-based, JC-1 fluorescence, 24 h, 100 nL compound, profiling panel (AID 1167). The following applies: HepG2 mitochondrial potential, higher = more signal.
Experiment [7] in a line: JC-1 mitochondrial signal, unstimulated adipocytes – cell-based, JC-1 fluorescence, 3T3-L1 adipocytes, 24 h, 100 nL compound, profiling panel (AID 1168). To be noted: JC-1 mitochondrial fluorescence, higher = more signal, called active from +8 up or from −8 down.
Experiment [8] can be described thus: JC-1 mitochondrial signal, unstimulated myeloma cells – cell-based, JC-1 fluorescence, RPMI8226, 24 h, 100 nL compound, profiling panel (AID 1169). To be noted: JC-1 mitochondrial potential fluorescence, higher = more signal.
Experiment [9] can be described thus: JC-1 mitochondrial signal, unstimulated MM1S myeloma – cell-based, JC-1 fluorescence, 24 h, 100 nL compound, profiling panel (AID 1170). The following applies: MM1S mitochondrial potential, higher = more signal.
The nature of experiment [10]: resazurin metabolic signal in A549 cells – cell-based, resazurin fluorescence, 24 h, PK04 Diversity Set, profiling panel (AID 1171). The following applies: A549 viability, higher = more signal, called active from +8 up or from −8 down.

The source made the active and inactive calls.
Further: test concentration not given here.

In the case of `COC(=O)Cn1c(C(=O)N(C)C)cc2c1C[C@H]1CN(C(=O)c3ccccc3)[C@@](Cc3ccc(F)cc3)(C(=O)OC)[C@@H]21`, the z-score in [1] was -0.0599; in experiment [2], -1.23; in experiment [3], 0.0845; in experiment [4], -1.38; in experiment [5], -1.58; in [6], 0.0394. Further, the z-score in experiment [7] is -0.53 (inactive); in experiment [8] it was 0.446; in experiment [9], -0.148; in experiment [10], -0.421 (inactive).
For `C=C(COC)C(=O)CC[C@@H](OC(=O)c1cccnc1)c1ccc(OCCO)cc1`, the z-score was -0.1 in [1]; -0.486 in experiment [2]; -0.419 in [3]; -2.55 in experiment [4]; -1.29 in experiment [5]; -1.89 in experiment [6]. Moreover, the z-score in [7] was 0.42 (inactive); in experiment [8] it was 0.829; in [9] it was -0.374; in experiment [10], -0.284 (inactive).
Turning to `COCCCNC(=O)[C@@]1(Cc2ccccc2CN=[N+]=[N-])N=C(c2ccc(OCCCO)cc2)O[C@H]1c1ccccc1`, the z-score in [1] was -1.15; in [2] it was 0.759; in [3], -0.798; in experiment [4] it was -2.93; in experiment [5] it was -4.32; in experiment [6], 0.331. The z-score was -0.00801 (inactive) in [7], -1.25 in experiment [8], -0.69 in experiment [9] and 0.385 (inactive) in experiment [10].
In the case of `CCCCCCCCCCC(O)C1C=CC2C(=O)N(C)C(=O)C2N1Nc1ccc([N+](=O)[O-])cc1[N+](=O)[O-]` (stereo not given), the z-score is -0.783 in [1]; -0.801 in [2]; -1.2 in [3]; -3.69 in experiment [4]; -4.05 in experiment [5]; 0.693 in [6]. The z-score in experiment [7] was -1.21 (inactive); in experiment [8] it was -0.935; in experiment [9], -1.8; in experiment [10], -0.283 (inactive).
In the case of `C=CCC(OC(C)=O)[C@@H]1[C@@H](N(Cc2cc3ccccc3o2)C(=O)c2ccc(-c3ccccc3)cc2)c2cc(OCCCO)ccc2N1C(=O)c1ccc2ccccc2c1` (stereo not given in full), the z-score is 0.48 in experiment [1]; 1 in experiment [2]; 0.063 in experiment [3]; 0.532 in experiment [4]; 0.299 in experiment [5]; 1.81 in [6]. Also, the z-score was -1.11 (inactive) in experiment [7], 0.868 in experiment [8], 0.32 in experiment [9] and 0.457 (inactive) in experiment [10].
Regarding `COc1ccc([Si](C)(C)[C@@H]2[C@@H](CC(=O)N(CCO)Cc3ccccc3)O[C@]3(C(=O)N(Cc4cccc(N5C(=O)c6cccc7cccc5c67)c4)c4ccccc43)[C@H]2C)cc1`, the z-score in experiment [1] is -1.32; in [2] it was 1.43; in experiment [3], -1.12; in experiment [4], -1.48; in [5], -3.72; in experiment [6], 0.641. For the same compound, the z-score is 2.03 (inactive) in experiment [7], -1.02 in [8], -1.4 in experiment [9] and -0.999 (inactive) in experiment [10].
On to `CC1=C([C@H](O)CCc2ccccc2)[C@H](CO)[C@@H]2C(=O)N(C)C(=O)[C@@H]2C1`, for which the z-score in experiment [1] was 1.18; in [2], -0.371; in experiment [3] it was -0.473; in [4], 0.236; in experiment [5], -0.245; in experiment [6] it was -0.622. The z-score in [7] was 0.459 (inactive); in [8], -0.0985; in experiment [9] it was -0.279; in experiment [10], -0.39 (inactive).
For the compound `COC(=O)c1nc2oc1CC[C@@H](CO)NC(=O)N(C)Cc1cnnn1C[C@H](Cc1ccccc1)NC2=O`, the z-score is 0.0656 in experiment [1]; -0.65 in experiment [2]; 0.537 in experiment [3]; 1.01 in [4]; 0.529 in experiment [5]; 0.912 in experiment [6]. For the same compound, the z-score in experiment [7] was 1.25 (inactive); in experiment [8], -0.912; in [9] it was -0.511; in experiment [10], 0.634 (inactive).
With `COCCOC(=O)N1C(=O)[C@@]2(c3cc(C#CC4=CCCCC4)ccc31)[C@H](C(N)=O)[C@H]1C(=O)O[C@H](c3ccccc3)[C@H](c3ccccc3)N1[C@@H]2c1ccccc1OCCO`, the z-score was -2.23 in experiment [1]; 0.619 in [2]; -3.63 in experiment [3]; -3.29 in experiment [4]; -3.99 in experiment [5]; -2.49 in experiment [6]. For the same compound, the z-score in [7] was 2.7 (inactive); in experiment [8] it was -0.819; in experiment [9], -1.6; in experiment [10], -2.57 (inactive).
As to `N#Cc1ccc(C(O)C2C=CC3C(=O)N(c4ccccc4)C(=O)C3N2Nc2ccccc2)cc1` (stereo not given), the z-score in experiment [1] is -0.26; in experiment [2] it was 0.744; in [3], -0.638; in experiment [4], 0.41; in experiment [5] it was -0.153; in [6] it was -0.651. Further, the z-score in [7] was 0.693 (inactive); in experiment [8], 0.173; in experiment [9], -0.482; in [10], -1 (inactive).
For the compound `COc1ccc([Si](C)(C)[C@H]2[C@H](CCn3cc([C@H](O)c4ccccc4)nn3)O[C@@]3(C(=O)N(Cc4ccc(N5C(=O)c6cccc7cccc5c67)cc4)c4ccccc43)[C@@H]2C)cc1`, the z-score was 0.332 in experiment [1]; -0.488 in [2]; 1.02 in experiment [3]; -0.702 in experiment [4]; -0.74 in [5]; 1.58 in [6]. Also, the z-score in experiment [7] is -0.526 (inactive); in experiment [8], -0.296; in experiment [9], 0.516; in experiment [10] it was -1.26 (inactive).
`Cc1ccc(S[C@]2(C(=O)NCCCN(C)C)CC(=O)N(C3CCCCC3)[C@@H]2c2ccc(CO)cc2)cc1`: the z-score was 0.242 in experiment [1]; -0.148 in experiment [2]; -0.0685 in experiment [3]; -1.96 in [4]; -0.0053 in [5]; 1.53 in [6]. Moreover, the z-score in experiment [7] was -0.112 (inactive); in experiment [8], -0.151; in experiment [9] it was -0.528; in [10] it was 1.06 (inactive).
On to `CN(C)CCCNC(=O)[C@@]1(C)c2ccccc2C(=O)N(Cc2ccccc2)[C@H]1c1ccc(CO)cc1`, for which the z-score in [1] is 0.0156; in experiment [2], 0.451; in [3] it was 0.339; in [4], -0.748; in experiment [5] it was 0.3; in experiment [6], 0.303. The z-score was 0.457 (inactive) in experiment [7], -0.798 in [8], 0.445 in experiment [9] and 0.356 (inactive) in experiment [10].
Take `COC(=O)c1c(CC[C@@H](CO)NC(=O)N2CCC[C@H]2Cn2cc(Cc3ccccc3)nn2)oc(C(C)=O)c1C(=O)OC`: the z-score in experiment [1] is -0.105; in [2] it was -0.25; in experiment [3], -0.904; in [4], 0.823; in experiment [5] it was -1.41; in [6], -0.123. The z-score in experiment [7] was -0.0157 (inactive); in experiment [8], 0.127; in [9], -0.236; in experiment [10], 0.435 (inactive).
`O=C1c2ccccc2[C@](Cc2ccccc2I)(C(=O)NCC(F)(F)F)[C@H](c2ccc(CO)cc2)N1C1CCCCC1`: the z-score was 1.77 in experiment [1]; 0.515 in experiment [2]; 1.02 in experiment [3]; -1.75 in [4]; -3.92 in experiment [5]; 1.3 in [6]. In addition, the z-score in experiment [7] is 0.238 (inactive); in experiment [8], -0.434; in experiment [9], 0.23; in [10] it was -0.0818 (inactive).
